Reference: PubChem BioAssay
Active and inactive are the calls of the source.

What was measured:
[1] = optical density shifts of acrAB sulA E. coli – strain DRC41, OD650, 48 h, E. coli filamentation inducer project, primary screen (AID 1152); conditions: higher = more signal, called active from +8 up or from −8 down;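 also: E. coli MC1000 strain DRC41 lacking acrAB efflux pump and sulA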
[2] = probe aLefty1 binding on compound microarray – biochemical, small-molecule microarray, 635/667 nm fluorescence, primary screen (AID 1153); conditions: higher = more signal;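 also: score merges spot fluorescence with signal-to-noise ratio from the scanned slide images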
[3] = plasmodial surface anion channel blockers, osmotic lysis – cell-based, P. falciparum Indochina, OD700, 1 h, primary screen (AID 1154); conditions: P. falciparum Indochina infected RBC osmotic lysis, higher = more signal, called active from +8 up or from −8 down
[4] = plasmodial surface anion channel blockers, osmotic lysis – cell-based, P. falciparum Indochina, OD700, 2 h, primary screen (AID 1155);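 also: lysis reports solute entry through the parasite surface anion channel PSAC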; conditions: P. falciparum Indochina infected erythrocytes, higher = more signal, called active from +8 up or from −8 down
[5] = changes in parasitized red cell lysis, either direction – P. falciparum Indochina, OD700, 3 h, PSAC antagonist project, primary screen (AID 1156); conditions: P. falciparum-infected erythrocytes, osmotic lysis, higher = more signal, called active from +8 up or from −8 down
[6] = plasmodial surface anion channel blockers, osmotic lysis – cell-based, P. falciparum Indochina, OD700, 18 h, primary screen (AID 1157); conditions: P. falciparum Indochina infected erythrocytes, osmotic lysis OD700, 18 h; higher = more signal, called active from +8 up or from −8 down
[7] = S6 kinase pathway phospho-S6 level changes – cell-based, A549, cytoblot, luminescence, serum-stimulated, primary screen (AID 1158); conditions: 5 h, higher = more signal;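 also: serum-stimulated A549 lung adenocarcinoma cells; signal is phosphorylated S6 detected by cytoblot immunostaining with HRP secondary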
[8] = molecular target: NADPH oxidase 2 (Homo sapiens) (UniProt P04839); assay: compounds shifting NOX2 Amplex Red fluorescence – cell-based, HEK293-NOX2, PMA-stimulated, NOX inhibitor project, primary screen (AID 1159); conditions: 45 min, higher = more signal, called active from +8 up or from −8 down; also: test concentration not given here
[9] = molecular target: NADPH oxidase 4 (Homo sapiens) (UniProt Q9NPH5); assay: compounds shifting NOX4 Amplex Red fluorescence – cell-based, HEK293-NOX4, tetracycline-induced, NOX inhibitor project, primary screen (AID 1160); conditions: HEK293-NOX4, Amplex Red H2O2 fluorescence, 45 min; higher = more signal, called active from +8 up or from −8 down
[10] = molecular target: NADPH oxidase 5 (Homo sapiens) (UniProt Q96PH1); assay: compounds shifting NOX5 Amplex Red fluorescence – cell-based, HEK293-NOX5, NOX inhibitor project, primary screen (AID 1161); conditions: HEK293-NOX5, ionomycin, 45 min, higher = more signal
Sequence of NADPH oxidase 5 (Homo sapiens) (Q96PH1 whole entry, looked up): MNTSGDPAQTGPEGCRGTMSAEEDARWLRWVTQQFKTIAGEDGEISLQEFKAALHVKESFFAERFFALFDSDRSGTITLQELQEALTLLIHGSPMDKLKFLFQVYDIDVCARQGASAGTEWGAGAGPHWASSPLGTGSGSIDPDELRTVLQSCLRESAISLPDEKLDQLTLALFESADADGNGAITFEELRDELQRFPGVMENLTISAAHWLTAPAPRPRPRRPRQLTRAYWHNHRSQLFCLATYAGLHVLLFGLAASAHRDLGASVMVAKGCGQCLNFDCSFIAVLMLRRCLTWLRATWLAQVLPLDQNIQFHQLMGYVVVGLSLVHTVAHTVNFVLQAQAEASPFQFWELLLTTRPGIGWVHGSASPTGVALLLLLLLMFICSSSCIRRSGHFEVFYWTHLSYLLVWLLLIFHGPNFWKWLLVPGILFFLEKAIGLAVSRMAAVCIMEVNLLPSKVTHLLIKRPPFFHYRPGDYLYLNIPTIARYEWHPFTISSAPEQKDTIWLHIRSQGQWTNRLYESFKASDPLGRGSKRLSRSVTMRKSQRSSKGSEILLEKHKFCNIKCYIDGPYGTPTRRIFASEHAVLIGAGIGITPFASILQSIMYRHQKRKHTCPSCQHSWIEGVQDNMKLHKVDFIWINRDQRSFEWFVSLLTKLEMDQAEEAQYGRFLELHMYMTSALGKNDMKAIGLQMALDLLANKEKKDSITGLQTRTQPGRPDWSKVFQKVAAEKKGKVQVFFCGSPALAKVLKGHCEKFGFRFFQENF

Sequence of NADPH oxidase 4 (Homo sapiens) (Q9NPH5 whole entry, looked up): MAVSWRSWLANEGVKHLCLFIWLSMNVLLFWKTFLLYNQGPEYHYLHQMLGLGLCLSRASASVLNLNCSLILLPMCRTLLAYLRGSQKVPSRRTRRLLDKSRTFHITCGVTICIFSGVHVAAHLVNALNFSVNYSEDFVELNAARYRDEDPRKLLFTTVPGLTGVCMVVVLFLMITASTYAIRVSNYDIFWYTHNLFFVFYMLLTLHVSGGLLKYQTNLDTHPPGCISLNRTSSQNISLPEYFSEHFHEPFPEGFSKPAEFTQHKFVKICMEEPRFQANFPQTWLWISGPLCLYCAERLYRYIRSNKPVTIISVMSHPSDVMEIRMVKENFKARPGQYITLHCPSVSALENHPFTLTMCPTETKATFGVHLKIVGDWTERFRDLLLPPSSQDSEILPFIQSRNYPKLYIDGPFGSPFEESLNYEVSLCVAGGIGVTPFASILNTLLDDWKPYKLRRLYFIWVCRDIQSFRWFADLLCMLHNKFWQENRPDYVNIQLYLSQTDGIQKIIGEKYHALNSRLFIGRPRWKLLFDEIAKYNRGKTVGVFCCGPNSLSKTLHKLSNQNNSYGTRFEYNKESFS
Sequence of NADPH oxidase 2 (Homo sapiens) (P04839 whole entry, looked up): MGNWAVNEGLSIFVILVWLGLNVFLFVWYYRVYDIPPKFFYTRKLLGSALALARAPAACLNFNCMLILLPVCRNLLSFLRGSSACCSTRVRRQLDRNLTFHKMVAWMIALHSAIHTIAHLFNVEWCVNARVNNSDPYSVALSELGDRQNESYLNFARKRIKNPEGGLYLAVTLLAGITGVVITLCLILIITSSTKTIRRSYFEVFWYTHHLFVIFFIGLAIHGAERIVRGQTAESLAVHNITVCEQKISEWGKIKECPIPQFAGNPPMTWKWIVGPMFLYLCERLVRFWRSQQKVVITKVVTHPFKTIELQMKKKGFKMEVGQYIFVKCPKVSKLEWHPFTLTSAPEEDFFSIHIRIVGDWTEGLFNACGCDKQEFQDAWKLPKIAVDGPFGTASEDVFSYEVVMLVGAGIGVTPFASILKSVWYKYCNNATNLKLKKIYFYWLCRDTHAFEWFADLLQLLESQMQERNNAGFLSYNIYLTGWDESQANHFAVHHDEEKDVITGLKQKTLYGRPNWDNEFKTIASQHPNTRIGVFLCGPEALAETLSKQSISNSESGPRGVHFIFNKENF

SMILES	z-score [1]	composite z-score [2]	z-score [3]	z-score [4]	z-score [5]	z-score [6]	z-score [7]	z-score [8]	z-score [9]	z-score [10]
NCCCCCNC(=O)[C@@H]1C[C@@H]2C(=O)NCC(=O)N2[C@@H]1c1cccc(OCCO)c1	1.81 (inactive)	0.165	2.11 (inactive)	0.282 (inactive)	-0.874 (inactive)	0.154 (inactive)	0.121	1.44 (inactive)	-0.373 (inactive)	2.89
COc1cc(OC)c(C(O)C2C=CC3C(=O)N(c4ccccc4)C(=O)C3N2Nc2ccccc2)cc1Br (stereo not given)	-0.789 (inactive)	0.0834	20.2 (active)	5.27 (inactive)	0.508 (inactive)	2.03 (inactive)	-0.543	-1.61 (inactive)	-4.38 (inactive)	-2.38
C=C(C)c1cc2c(c(CCCCCC)n1)[Si](C(C)C)(C(C)C)OC2	-0.959 (inactive)	-0.245	1.18 (inactive)	0.7 (inactive)	-0.0223 (inactive)	0.778 (inactive)	0.202	-1.98 (inactive)	-0.933 (inactive)	-2.92
CCOC(=O)C1=CC[C@@H](c2ccc(OCc3ccccc3)c(OC)c2)N(S(=O)(=O)c2ccc(C)cc2)[C@H]1c1ccc(SC)cc1	-1.21 (inactive)	0.524	0.658 (inactive)	0.9 (inactive)	0.692 (inactive)	0.387 (inactive)	-0.635	0.877 (inactive)	0.0161 (inactive)	-0.508
CO[C@]12C=C(Br)[C@@H](C[C@@H]1c1cccc(C)c1)[C@@]1(CO1)C2=O	-0.009 (inactive)	-0.0035	-0.219 (inactive)	-0.119 (inactive)	0.442 (inactive)	-0.382 (inactive)	0.149	-0.356 (inactive)	0.539 (inactive)	-0.588
CC(C)[Si](C#C[Si](C(C)C)(C(C)C)C(C)C)(O[C@H](C)c1cn([C@H](CO)Cc2ccccc2)nn1)C(C)C	2.09 (inactive)	-0.212	0.532 (inactive)	0.655 (inactive)	-0.116 (inactive)	0.359 (inactive)	0.479	-1.96 (inactive)	0.188 (inactive)	0.0884
COc1ccc([Si](C)(C)[C@H]2[C@H](CCO)O[C@@]3(C(=O)N(Cc4cccc(N5C(=O)COc6ccccc65)c4)c4ccccc43)[C@@H]2C)cc1	1.76 (inactive)	0.122	2.15 (inactive)	3.18 (inactive)	1.7 (inactive)	1.77 (inactive)	0.805	-1.26 (inactive)	1.1 (inactive)	1.09
COCCOC(=O)N1C(=O)[C@@]2(c3cc(C#CC4=CCCCC4)ccc31)[C@H](c1ccc(OCCO)cc1)N1[C@H](c3ccccc3)[C@H](c3ccccc3)OC(=O)[C@H]1[C@@H]2C(=O)N1CCN(c2ncccn2)CC1	0.887 (inactive)	0.121	3.35 (inactive)	1.73 (inactive)	-0.146 (inactive)	0.799 (inactive)	0.829	0.825 (inactive)	-0.623 (inactive)	1.03
Cn1cccc1C(O)C1C=CC2C(=O)NC(=O)C2N1Nc1ccc(Cl)cc1Cl (stereo not given)	-3.18 (inactive)	0.0981	2.16 (inactive)	1.35 (inactive)	0.304 (inactive)	1.07 (inactive)	-1.42	-0.663 (inactive)	-3.85 (inactive)	-2.71
C=C(CCCC)/C(=C/C[C@@H](OC(=O)c1ccncc1)c1ccccc1OCCO)c1cnc2ccccc2c1	-0.209 (inactive)	0.541	20.2 (active)	4.55 (inactive)	1.58 (inactive)	1.12 (inactive)	0.759	-0.852 (inactive)	0.474 (inactive)	-0.524
CC(C)(C)N1CC=CC23O[C@@H]4C=CCCOC(=O)C4[C@H]2C(=O)N(CCO)[C@@H]3C1=O (stereo not given in full)	0.209 (inactive)	-0.0823	0.901 (inactive)	0.884 (inactive)	1.28 (inactive)	0.6 (inactive)	0.461	1.31 (inactive)	0.696 (inactive)	1.23
CN1C(=O)C2C=CC(C(O)c3cccc(O)c3)N(Nc3ccccc3)C2C1=O (stereo not given)	-0.85 (inactive)	0.147	-0.0746 (inactive)	0.253 (inactive)	-0.606 (inactive)	0.287 (inactive)	-0.967	-2.6 (inactive)	-5.27 (inactive)	-4.62
O=C(N1CCCCC1)[C@@]1(CCS(=O)(=O)c2ccccc2)COC(c2ccc(OCCCO)cc2)=N1	0.641 (inactive)	0.457	27.3 (active)	21.1 (active)	2.47 (inactive)	2.93 (inactive)	-0.436	-1.53 (inactive)	0.675 (inactive)	0.885
